Some test systems named below: VRK2; WEE1; WEE2; WNK1; WNK2; WNK3; WNK4; ZAK; ZAP70; p38-delta.
What all share (conditions): concentration: 1 μM, replicates: in singlicate; n = 1
In another experiment the test system is T1, VEGFR2.
T1 construct: gene KDR

The test system of the next experiment is T2, VPS34.
T2 construct: gene PIK3C3

In a further experiment the test system is T3, YANK1.
T3 construct: gene STK32A

In another experiment the test system is T4, YANK2.
T4 construct: gene STK32B

A further experiment relates to T5, YANK3.
T5 construct: gene STK32C

The next experiment deals with T6, YES.
T6 construct: gene YES1

The test system of another experiment is T7, YSK1.
T7 construct: gene STK25

In the next experiment the test system is T8, YSK4.
T8 construct: gene MAP3K19

The next experiment has as its system T9, p38-alpha.
T9 construct: gene MAPK14

In the next experiment the test system is T10, p38-beta.
T10 construct: gene MAPK11

Each structure is given as a SMILES string.
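Also: KINOMEscan kinase panel screen.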

Turning to `CSc1ccc(-c2nc3n(c2-c2ccncc2)CCC3)cc1` [SKF-105561], the “%Inh” value in the experiment on VEGFR2 was found to be 11%; with VPS34, 19%; in the experiment with VRK2, 3%; in the experiment on WEE1 it was 0%; with WEE2 it was 7%; in the experiment on WNK1 it was 24%. Further, the “%Inh” value in the experiment with WNK2 is listed as 21%; in the experiment on WNK3, 30%; in the experiment on WNK4, 3%; with YANK1, 0%; in the experiment on YANK2, 6%; in the experiment with YANK3 it was 0%. The “%Inh” value in the experiment on YES is listed as 7%; in the experiment with YSK1, 0%; with YSK4, 7%; with ZAK, 3%; in the experiment on ZAP70, 0%; with p38-alpha it was 51%. Moreover, the “%Inh” value with p38-beta was 7%; with p38-delta, 0%.
As for `CNc1cc(-c2ccc3c(N)n[nH]c3c2)nc(N)n1` [GSK2224810], the “%Inh” value with VEGFR2 amounted to 25%; with VPS34, 0%; in the experiment on VRK2, 0%; in the experiment with WEE1 it was 1%; in the experiment with WEE2, 5%; with WNK1 it was 0%. Besides, the “%Inh” value was found to be 0% with WNK2; 19% in the experiment with WNK3; 88% in the experiment with WNK4; 36% with YANK1; 8% in the experiment with YANK2; 0% in the experiment with YANK3. The “%Inh” value in the experiment with YES came to 0%; in the experiment with YSK1, 6%; with YSK4, 58%; with ZAK, 0%; in the experiment on ZAP70 it was 0%; with p38-alpha, 23%. Besides, the “%Inh” value in the experiment on p38-beta is listed as 0%; with p38-delta, 38%.
Take `CNCc1ccc2nc(NC(=O)c3ccc(C(C)(C)C)cc3)cn2c1`: the “%Inh” value amounted to 6% in the experiment on VEGFR2; 2% with VPS34; 74% in the experiment on VRK2; 0% with WEE1; 0% with WEE2; 0% in the experiment on WNK1. The “%Inh” value is 0% with WNK2; 30% in the experiment on WNK3; 13% in the experiment with WNK4; 2% with YANK1; 22% in the experiment on YANK2; 3% in the experiment on YANK3. In addition, the “%Inh” value with YES was 0%; in the experiment with YSK1, 7%; in the experiment on YSK4 it was 30%; in the experiment on ZAK, 3%; in the experiment on ZAP70, 15%; with p38-alpha it was 83%. Besides, the “%Inh” value with p38-beta and in the experiment with p38-delta was 0% each time.
Turning to `COc1ccc2cc(-c3nc(-c4ccccc4C(C)C)[nH]c3-c3ccncc3)ccc2c1` [SB-660566], the “%Inh” value in the experiment on VEGFR2 was 0%; in the experiment with VPS34 it was 0%; in the experiment on VRK2 it was 0%; in the experiment with WEE1, 12%; with WEE2, 15%; in the experiment with WNK1 it was 10%. The “%Inh” value in the experiment on WNK2 turned out to be 14%; in the experiment on WNK3, 42%; in the experiment on WNK4, 0%; in the experiment with YANK1, 16%; in the experiment with YANK2, 62%; with YANK3, 53%. The “%Inh” value is 25% with YES; 31% with YSK1; 45% in the experiment with YSK4; 31% in the experiment with ZAK; 0% with ZAP70; 3% in the experiment on p38-alpha. Moreover, the “%Inh” value in the experiment with p38-beta came to 2%; in the experiment with p38-delta it was 44%.
Consider `COc1ccc(Nc2nccc(NCCNC(=O)Nc3cc(C)ccc3C)n2)cc1` [GSK1379899], for which the “%Inh” value in the experiment with VEGFR2 is reported as 2%; in the experiment on VPS34, 4%; in the experiment with VRK2, 0%; in the experiment with WEE1, 0%; with WEE2 it was 0%; in the experiment with WNK1, 0%. The “%Inh” value is given as 10% in the experiment on WNK2; 0% with WNK3; 0% in the experiment with WNK4; 0% with YANK1; 0% with YANK2; 0% with YANK3. Also, the “%Inh” value stood at 0% in the experiment with YES; 0% in the experiment with YSK1; 4% in the experiment with YSK4; 3% with ZAK; 0% with ZAP70; 0% in the experiment on p38-alpha. Moreover, the “%Inh” value in the experiment on p38-beta is given as 0%; in the experiment with p38-delta, 21%.
Turning to `COc1cccc(CNC(=O)NC2CCN(c3ccnc(Nc4ccc(F)cc4)n3)C2)c1` (stereo not shown) [GSK1379723], the “%Inh” value came out at 1% with VEGFR2; 0% in the experiment with VPS34; 0% in the experiment with VRK2; 3% in the experiment on WEE1; 12% in the experiment with WEE2; 6% with WNK1. In addition, the “%Inh” value with WNK2 came out at 13%; with WNK3, 5%; in the experiment on WNK4, 7%; in the experiment with YANK1 it was 0%; in the experiment on YANK2, 0%; in the experiment on YANK3, 14%. Also, the “%Inh” value in the experiment with YES is 8%; in the experiment on YSK1, 0%; in the experiment on YSK4, 28%; with ZAK, 100%; in the experiment on ZAP70, 0%; with p38-alpha, 0%. Besides, the “%Inh” value in the experiment with p38-beta is 0%; in the experiment with p38-delta it was 43%.
In the case of `CS(=O)(=O)CCNCc1nc(-c2ccc3ncnc(Nc4ccc(OCc5ccccc5)c(Cl)c4)c3c2)cs1.Cl` [GW582764], the “%Inh” value with VEGFR2 amounted to 0%; in the experiment with VPS34, 0%; in the experiment with VRK2, 50%; in the experiment on WEE1, 0%; in the experiment on WEE2, 16%; in the experiment on WNK1, 6%. In addition, the “%Inh” value with WNK2 is given as 13%; in the experiment on WNK3, 45%; with WNK4, 60%; in the experiment with YANK1 it was 0%; with YANK2 it was 0%; with YANK3, 40%. Moreover, the “%Inh” value in the experiment with YES was determined as 7%; in the experiment on YSK1, 0%; in the experiment on YSK4, 30%; with ZAK, 5%; with ZAP70, 0%; in the experiment on p38-alpha, 0%. Also, the “%Inh” value was found to be 0% in the experiment with p38-beta and 37% with p38-delta.
Take `O=C(Nc1n[nH]c2nc(-c3cccs3)c(Br)cc12)C1CC1` [SB-735297]: the “%Inh” value was 0% in the experiment with VEGFR2; 6% in the experiment with VPS34; 0% in the experiment on VRK2; 0% in the experiment on WEE1; 0% in the experiment on WEE2; 0% in the experiment on WNK1. Moreover, the “%Inh” value in the experiment with WNK2 turned out to be 0%; in the experiment with WNK3, 0%; in the experiment on WNK4, 29%; in the experiment on YANK1 it was 0%; in the experiment on YANK2, 11%; in the experiment on YANK3 it was 0%. Moreover, the “%Inh” value in the experiment on YES is reported as 8%; with YSK1, 0%; in the experiment with YSK4, 95.3%; with ZAK, 30%; in the experiment with ZAP70 it was 0%; with p38-alpha, 4%. In addition, the “%Inh” value with p38-beta worked out at 2%; in the experiment with p38-delta it was 0%.
On to `c1ccc(-c2ccnc3[nH]ccc23)cc1` [SB-693578], for which the “%Inh” value in the experiment on VEGFR2 is recorded as 32%; in the experiment with VPS34, 0%; with VRK2 it was 27%; in the experiment with WEE1, 10%; with WEE2, 23%; in the experiment on WNK1, 0%. Further, the “%Inh” value in the experiment with WNK2 was found to be 11%; with WNK3, 48%; in the experiment with WNK4, 37%; in the experiment on YANK1, 0%; in the experiment on YANK2, 0%; with YANK3 it was 8%. Further, the “%Inh” value worked out at 14% in the experiment on YES; 1% with YSK1; 93.5% in the experiment on YSK4; 25% in the experiment on ZAK; 55% in the experiment with ZAP70; 3% with p38-alpha. The “%Inh” value was found to be 0% with p38-beta and 39% in the experiment on p38-delta.
Take `COc1ccc(Nc2nccc(N3CCC(NC(=O)C(C)c4ccc(Cl)cc4)C3)n2)cc1` (stereo not shown) [GSK1379735]: the “%Inh” value in the experiment with VEGFR2 is 0%; with VPS34, 15%; with VRK2 it was 0%; in the experiment with WEE1 it was 16%; in the experiment with WEE2, 0%; in the experiment on WNK1 it was 6%. The “%Inh” value in the experiment with WNK2 was found to be 31%; with WNK3, 8%; in the experiment on WNK4 it was 0%; in the experiment on YANK1, 69%; with YANK2 it was 7%; with YANK3 it was 15%. Moreover, the “%Inh” value in the experiment with YES amounted to 13%; in the experiment with YSK1 it was 0%; in the experiment with YSK4 it was 0%; with ZAK it was 5%; in the experiment with ZAP70, 2%; with p38-alpha, 0%. Further, the “%Inh” value in the experiment with p38-beta is recorded as 24%; in the experiment with p38-delta, 29%.
For `Nc1ncnc2occ(-c3ccc4c(c3)CCN4C(=O)Cc3cc(F)ccc3F)c12` [GSK2645446], the “%Inh” value is 0% in the experiment with VEGFR2; 0% with VPS34; 0% in the experiment with VRK2; 0% in the experiment on WEE1; 13% in the experiment with WEE2; 1% with WNK1. The “%Inh” value with WNK2 is 14%; in the experiment on WNK3, 38%; with WNK4 it was 60%; in the experiment with YANK1, 0%; with YANK2, 0%; in the experiment on YANK3 it was 0%. For the same compound, the “%Inh” value came out at 0% in the experiment on YES; 4% with YSK1; 66% in the experiment on YSK4; 0% in the experiment on ZAK; 0% with ZAP70; 0% in the experiment with p38-alpha. The “%Inh” value is 0% in the experiment on p38-beta and 24% in the experiment on p38-delta.

Values taken from PMC5540273 (PLoS ONE, 2017).
